Bioassay records: PubChem BioAssay, National Center for Advancing Translational Sciences (NCATS)
Rab9 promoter act – activates the Rab9 promoter; Huh7 Rab9 promoter-luciferase reporter, luminescence, 24 h; Potency, µM (top dose mostly 9.22 µM), inactives show top-dose activation, negative = inhibition, actives largely listed as activators; 2.8% of 320,000 active; AID 485297; further: % of control where 0% means no effect; nearly all actives have a fitted effect of over 60% in size
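Rab9 promoter-driven luciferase in stably transfected Huh7 cells; 1500 cells/well rested 2 h, exposed to compound in DMSO for 24 h at 37 °C, 5% CO2. Luminescence read 10 min after adding luciferase reagent at ambient temperature.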
SMN2 splice enh – increases expression of the SMN2 splice variant; HEK293 SMN2-luciferase splicing reporter, luminescence, 30-36 h; Potency, µM (top dose mostly 46.1 µM), for the others: at the top dose activity change, positive = activation, most hits filed as activators; 2.8% of 210,000 active; AID 1458; further: % of control where 0% means no effect; nearly all actives have a fitted effect of over 55% in size
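HEK293 cells carry an SMN2 minigene-luciferase reporter in which exon 7 inclusion puts luciferase in frame. Cells were seeded at 2000 cells/well, attached for 10-12 hours, then exposed to compounds for 30-36 hours at 37C before ONE-Glo luminescence.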
FLuc modulator – firefly luciferase modulation, counter-screen for miR-21 project; P08659; purified FLuc, Km substrates, luminescence inhibition; Potency, µM (titrated, usually from 57.5 µM), inactives show at the top dose activity change, negative = inhibition, hits mostly inhibitors; 6.9% of 360,000 active; AID 588342;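 further: plate controls were vehicle for no effect and reference inhibitor for full effect; nearly all actives have a fitted effect of over 55% in size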
Target sequence (P08659 whole entry, looked up): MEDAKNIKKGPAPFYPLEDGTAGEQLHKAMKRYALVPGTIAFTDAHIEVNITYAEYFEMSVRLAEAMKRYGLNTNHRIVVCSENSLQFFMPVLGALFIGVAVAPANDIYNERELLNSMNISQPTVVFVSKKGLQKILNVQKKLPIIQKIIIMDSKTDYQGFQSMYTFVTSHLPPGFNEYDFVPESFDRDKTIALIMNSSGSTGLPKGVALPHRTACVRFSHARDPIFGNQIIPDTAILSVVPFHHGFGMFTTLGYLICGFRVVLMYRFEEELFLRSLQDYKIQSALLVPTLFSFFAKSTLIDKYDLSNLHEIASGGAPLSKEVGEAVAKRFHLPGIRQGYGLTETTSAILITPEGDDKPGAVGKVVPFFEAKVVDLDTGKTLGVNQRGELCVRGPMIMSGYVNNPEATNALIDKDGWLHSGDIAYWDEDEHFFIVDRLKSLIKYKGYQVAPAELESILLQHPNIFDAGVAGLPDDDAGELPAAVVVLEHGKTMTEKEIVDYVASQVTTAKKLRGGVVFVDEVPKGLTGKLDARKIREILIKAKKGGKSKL
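Purified P. pyralis luciferase (10nM final) with 10uM D-luciferin and 10uM ATP (Km levels) in 50mM Tris acetate pH 7.5, 10mM Mg acetate, 0.01% Tween-20, 0.05% BSA; qHTS 6-point titration, ~60 µM downward; luminescence read.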
KinaseGlo FLuc – Kinase-Glo luciferase inhibition (counter-screen) | Kinase-Glo luciferase, ATP luminescence, 8 min | Potency, µM (highest dose often 38.3 µM), inactives show top-dose activity change, negative = inhibition, actives largely listed as inhibitors | AID 1379 | 0.28% of 200,000 active | Q27757; further: on the % scale 0 is the no-effect control and ±100 the full control effect; nearly all actives have a fitted effect of over 60% in size
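Compounds were added to a substrate mix at pH 7.2 (50 mM imidazole, 10 uM ATP, within the enzyme's linear range), followed by Kinase-Glo detection reagent; luminescence was measured after 8 minutes at ambient temperature.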
ELG1 genotoxic – inducers of genotoxicity in HEK293T ELG1-luciferase cells. HEK293T ELG1-luciferase reporter, luminescence, 16 h. Potency, µM (titrated, usually from 46 µM), without a hit: top-dose activity change, positive = activation, most hits filed as activators. 1.3% of 330,000 active; further: % of control where 0% means no effect; nearly all actives have a fitted effect of over 60% in size
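Quantitative HTS format in 1536-well plates. HEK293T ELG1-luciferase reporter cells receive test compound and are incubated 16 hr at 37 °C, 5% CO2; ONE-Glo added, 30 min room temperature, then luminescence read.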
NPC1 promoter act – activators of NPC1 promoter; 2.4% of 320,000 active; Huh7 NPC1 promoter luciferase reporter, 24 h; Potency, µM (top dose mostly 9.22 µM), for the others: top-dose activation, hits mostly activators; further: % of control where 0% means no effect; nearly all actives have a fitted effect of over 60% in size
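Luminescence from an NPC1 promoter-driven luciferase reporter in stably transfected Huh7 cells was measured after 24 h compound treatment at 37 °C, followed by 10 min ambient incubation with luciferase detection reagent.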
* hit, by the source's call; ? = inconclusive; nt = not tested or not shown; [ ] = remark or other dose. The list is not random: actives were taken first. Their share in the collection is about 7.5%. The call rests on the fitted dose curve; in most records, active means well fitted curve in the direction sought with a large enough effect; inconclusive means small, poorly fitted or top-dose-only effect, or another doubt; inactive means no such curve, though single readings can be large; an effect the other way counts as inactive or inconclusive. Potency means the concentration at half of the fitted maximal effect.

SMILES	Rab9 promoter act	SMN2 splice enh	FLuc modulator	KinaseGlo FLuc	ELG1 genotoxic	NPC1 promoter act
Cc1ccc(C(=O)COC(=O)c2ccc(Br)o2)cc1C	16%	10%	11µM*	3%	4%	2%
O=C(COC(=O)c1cccs1)NC1CCCCC1	5%	1%	21µM*	-4%	-1%	2%
COc1ccccc1C(=O)NCC1(c2ccccc2)CCCC1	-4%	-23%	-9%	-1%	4%	-6%
Cc1ccc(NC(=O)c2cccc3cccnc23)cc1	1.6µM*	nt	5.4µM*	nt	?	2.5µM*
Cc1c(C(=O)Nc2ccc3c(c2)OCO3)oc2ccccc12	2.2µM*	nt	1.9µM*	nt	2.6µM*	2µM*
Cc1cccc(-n2cc(CN3CCN(Cc4nccn4C)CC3)c(-c3cccc(F)c3)n2)c1	8%	nt	27µM*	nt	-1%	3%
O=C(Nc1cccc(O)c1)c1cc(-c2ccccc2F)no1	nt	nt	1%	nt	nt	nt
COc1cc(C(=O)Nc2ccc(-n3cnnn3)c(C)c2)cc(OC)c1OC	-1%	26%	?	2%	9%	-1%
Cc1sc2c(c1C)c(=O)n(CCc1ccccc1)c(=O)n2Cc1ccc(F)cc1	nt	3%	2%	nt	nt	nt
O=C1CC(NS(=O)(=O)c2cccnc2)CN1c1ccc(Cl)cc1 (stereo not given)	0%	nt	-1%	nt	-3%	-7%
CCCn1c(/C=N/Nc2nc3ccccc3[nH]2)nc2ccccc21	-25%	-29%	13µM*	-1%	?	-2%
Cc1ccc(CN=c2c([N+](=O)[O-])nn(-c3ccc4c(c3)OCCO4)n2O)cc1	?	nt	12µM*	-8%	?	?
COc1ccccc1NC(=O)N(Cc1ccco1)C1CCN(C(C)=O)CC1	nt	nt	-5%	nt	nt	nt
CC(C)(C)c1ccc(C(=O)n2cnc3ccccc32)cc1	2%	nt	3.4µM*	nt	11%	-1%
COc1ccc2nc(NC(=O)c3ccc(NC(=O)C4CCCO4)cc3)sc2c1 (stereo not given)	18%	nt	9.5µM*	nt	-10%	21%
CCOc1ccc(-n2c(=O)c3c(C)c(C(=O)N(C)C)sc3n(CC(=O)Nc3c(C)cc(C)cc3C)c2=O)cc1	nt	nt	-4%	nt	nt	nt
O=C(NCc1ccco1)c1sc2cc(F)ccc2c1Cl	28%	13µM*	15µM*	0%	12%	20%
COc1ccc(C(=O)NCC(c2ccco2)S(=O)(=O)c2cccs2)cc1 (stereo not given)	nt	nt	-7%	nt	nt	nt
CCOC(=O)c1ccc2nc3c(cc2c1)CCS3	19%	11%	19µM*	0%	?	?
O=C(CSc1ncn[nH]1)N1CCCCC1	-4%	nt	-2%	nt	0%	-2%
O=C1C2C3C=CC(C3)C2C(=O)N1/N=C/c1cc(Br)cc([N+](=O)[O-])c1O (stereo not given)	-5%	-16%	19µM*	1%	11%	-4%
COc1ccc(N/C=C(\C#N)c2nc3ccccc3n2C)c(OC)c1	0%	-18%	2.7µM*	14%	-7%	21%
CC(Oc1ccc(Cl)cc1Cl)c1nc(-c2ccc(NC(=O)c3ccccn3)cc2)no1 (stereo not given)	?	?	9.5µM*	-11%	?	2.8µM*
COc1cccc2sc(N3CCN(C(=O)CCS(=O)(=O)c4ccc(F)cc4)CC3)nc12	nt	nt	-8%	nt	nt	nt
COc1ccc(CNC(=O)COC(=O)CCn2c(C)csc2=O)cc1OC	1%	nt	-1%	nt	0%	0%
SMILES	Rab9 promoter act	SMN2 splice enh	FLuc modulator	KinaseGlo FLuc	ELG1 genotoxic	NPC1 promoter act
Cc1cc(C)cc(NC(=O)c2ccc(CSc3nnc(C)s3)cc2)c1	10%	0%	7.6µM*	-4%	8%	3%
O=[N+]([O-])c1ccc(COc2cccc(CNc3ccc(Br)cc3)c2)cc1	-4%	nt	2%	nt	9%	-2%
C(=N/Nc1nc(-c2ccccc2)cc(-c2ccccc2)n1)/c1cccnc1	26%	2.5µM*	2.7µM*	-8%	1%	18%
COc1ccc(C(=O)/C=C/c2ccccc2)c(OC)c1	?	nt	4.8µM*	nt	4%	?
Cc1nc(N2CCOCC2)c2nc(-c3ccccc3)n(CCN3CCCCC3)c2n1	nt	-3%	nt	-1%	nt	nt
CCC(C)C(=O)N1CCc2cc(-c3csc(N)n3)ccc21 (stereo not given)	1.4µM*	11µM*	5.4µM*	-6%	5.8µM*	2.5µM*
CCn1c(=N)c(C(=O)NC2CCCC2)cc2c(=O)n3ccccc3nc21	nt	1%	-3%	nt	nt	nt
CCOC(=O)CSc1nnc(NC(=O)c2ccco2)s1	-1%	nt	-13%	nt	0%	2%
CSc1ccc(/C=C/C(=O)Nc2ccccc2)cc1	0.32µM*	3.2µM*	0.24µM*	13µM*	-4%	0.32µM*
CCOc1ccc(CN(C)CC(=O)Nc2ccc([N+](=O)[O-])cc2Cl)cc1	0%	-21%	-1%	-2%	-4%	-3%
COc1ccc(CCNC(=O)c2ccc3ccccc3n2)cc1	22%	nt	?	nt	18µM*	6%
CC(=O)Nc1ccc(NC(=O)CSc2nnc(-c3ccc4c(c3)OCO4)o2)cc1	nt	nt	nt	nt	8%	nt
COc1ccc(CCn2c(O)cc3nn(-c4nc5ccccc5s4)c(=O)c-3c2C)cc1	?	nt	9.5µM*	nt	14%	2.8µM*
O=C(CSc1nnc(-c2ccc(O)cc2)o1)Nc1ccccc1Br	3.2µM*	nt	nt	nt	10µM*	2.8µM*
Cc1ccccc1CN1c2ccccc2-c2nc(SCC(=O)Nc3cc(F)ccc3F)ncc2S1(=O)=O	nt	nt	-3%	nt	nt	nt
COc1cc(OC)c(NC(=O)c2cc3c(s2)-c2ccc(Cl)cc2SC3)cc1Cl	nt	2%	-1%	nt	nt	nt
COc1ccc(C(=O)O/N=C(/c2cccs2)C(C)(C)C)cc1	1%	nt	-11%	nt	-1%	-2%
CCN(CC)S(=O)(=O)c1cc(NC(=O)c2ccc(-n3cncn3)c([N+](=O)[O-])c2)ccc1C	-3%	nt	-2%	nt	-20%	-1%
C=CCNc1nc(N)c(C(=O)Nc2cc(C)on2)s1	?	11µM*	17µM*	-4%	16%	?
